Screens deposited in PubChem by National Center for Advancing Translational Sciences (NCATS).
Most compounds without a hit are left out; they make up all but 9.3% or so of the library.
Rab9 promoter act = activates the Rab9 promoter. Huh7 Rab9 promoter-luciferase reporter, luminescence, 24 h. Potency, µM (titrated, usually from 9.22 µM), hits mostly activators. actives 2.8% (n = 320,000). AID 485297; further: nearly all actives have a fitted effect of over 60% in size
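Measured in stably transfected Huh7 cells bearing a Rab9 promoter–luciferase construct: 24 h compound treatment at 37 °C, followed by luminescence detection.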
SMN2 splice enh = increases expression of the SMN2 splice variant; HEK293 SMN2-luciferase splicing reporter, luminescence, 30-36 h; AID 1458; actives 2.8% (n = 210,000); Potency, µM (doses to about 46.1 µM), actives largely listed as activators; further: nearly all actives have a fitted effect of over 55% in size
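HEK293 cells carry an SMN2 […]–luciferase reporter in which exon 7 inclusion puts luciferase in frame. Cells were plated 10-12 h before compound addition, then incubated 30-36 h at 37C. ONE-Glo luminescence was read; sodium butyrate at 4.5 mM final served as control.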
NPC1 promoter act = NPC1 promoter activation. Huh7 NPC1 promoter luciferase reporter, 24 h. Potency, µM (doses to about 9.22 µM), actives largely listed as activators. actives 2.4% (n = 320,000). AID 485313; further: nearly all actives have a fitted effect of over 60% in size
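Huh7 reporter cells (NPC1 promoter driving luciferase) are dosed with compound for 24 h at 37 °C, 5% CO2; luciferase detection reagent is then added and luminescence measured after 10 min at ambient temperature.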
FLuc counter = firefly luciferase modulation, counter-screen for miR-21 project | P08659 | purified FLuc, Km substrates, luminescence inhibition | Potency, µM (doses to about 57.5 µM), most hits filed as inhibitors | actives 6.9% (n = 360,000); further: nearly all actives have a fitted effect of over 55% in size
Target sequence (P08659 whole entry, looked up): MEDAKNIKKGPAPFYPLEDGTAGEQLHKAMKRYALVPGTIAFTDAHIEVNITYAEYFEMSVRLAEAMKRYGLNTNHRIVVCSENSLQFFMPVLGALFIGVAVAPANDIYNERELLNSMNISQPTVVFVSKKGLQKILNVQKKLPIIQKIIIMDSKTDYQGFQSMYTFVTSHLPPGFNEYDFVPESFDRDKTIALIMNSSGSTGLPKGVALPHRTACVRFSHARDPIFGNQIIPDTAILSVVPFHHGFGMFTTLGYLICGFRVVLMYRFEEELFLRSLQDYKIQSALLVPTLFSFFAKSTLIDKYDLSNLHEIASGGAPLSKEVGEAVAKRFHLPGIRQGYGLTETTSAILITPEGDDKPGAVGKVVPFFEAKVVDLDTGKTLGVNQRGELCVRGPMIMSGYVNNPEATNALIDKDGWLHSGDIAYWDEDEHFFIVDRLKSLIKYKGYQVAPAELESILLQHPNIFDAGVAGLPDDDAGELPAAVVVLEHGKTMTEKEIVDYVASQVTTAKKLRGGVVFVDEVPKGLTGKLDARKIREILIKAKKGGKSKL
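Purified P. pyralis luciferase, 10 nM final, with Km-level 10 uM D-luciferin and 10 uM ATP in 50 mM Tris acetate pH 7.5, 10 mM Mg acetate, 0.01% Tween-20, 0.05% BSA; 6-point qHTS titration about 60 µM downward; luminescence read.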
ELG1 genotox = induces genotoxicity in HEK293T cells with luciferase-tagged ELG1. HEK293T ELG1-luciferase reporter, luminescence, 16 h. actives 1.3% (n = 330,000). Potency, µM (titrated, usually from 46 µM), usual class: activators; further: nearly all actives have a fitted effect of over 60% in size
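DMSO vehicle served as control against compound-treated ELG1-luciferase HEK293T cells; exposure lasted 16 hr at 37 °C and 5% CO2, followed by ONE-Glo luminescence detection after 30 min.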
ELG1 repair inh = blocks ELG1-dependent DNA repair in HEK293T cells. Potency, µM (top dose mostly 46.1 µM), usual class: inhibitors. actives 2.3% (n = 330,000). HEK293T ELG1-luciferase reporter, luminescence, 16 h; DNA damage induced by 5-fluorouridine; further: nearly all actives have a fitted effect of over 55% in size
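Step one: seed 2,000 cells per well. Step two: pin-transfer compound or DMSO alongside 5-fluorouridine. Step three: incubate 16 hr, 37 °C, 5% CO2. Step four: add ONE-Glo, wait 30 min, read luminescence.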
Hits are given with their value; n = inactive; u = inconclusive; x = not tested or not shown. The call rests on the fitted dose curve; in most records, active means well fitted curve in the direction sought with a large enough effect; inconclusive means small, poorly fitted or top-dose-only effect, or another doubt; inactive means no such curve, though single readings can be large; an effect the other way counts as inactive or inconclusive.

SMILES | Rab9 promoter act | SMN2 splice enh | NPC1 promoter act | FLuc counter | ELG1 genotox | ELG1 repair inh
CCOP(=O)(OCC)/C(=N/OC(=O)c1ccccc1C)C(N)=O | n | n | n | n | n | n
CC1c2cc3c(cc2CCN1C(=O)c1ccc(Cl)cc1)OCCCO3 (stereo unspecified) | n | x | n | n | n | 23µM
COc1ccc(CNc2nccs2)cc1OC | n | x | n | n | n | n
CCN(C(C)=O)c1nnc(CSc2nc3ccccc3s2)s1 | u | n | u | u | 8.2µM | u
O=C(CN1C(=O)NC2(CCCCCC2)C1=O)Nc1ccc(Cl)cc1Cl | n | x | n | n | n | n
Nc1c(S(=O)(=O)c2cccs2)c2nc3ccccc3nc2n1/N=C/c1cccc(O)c1 | n | n | n | n | n | 18µM
COc1ccc(S(=O)(=O)N2CCCCCC2)cc1C(=O)NCCOc1ccc(C)cc1 | n | x | n | n | n | u
CCOc1ccc(S(=O)(=O)N/N=C(\C)C2CCCCC2)cc1 | n | n | n | n | n | n
O=C(Nc1cccc(-c2nc3cccnc3s2)c1)c1cccc(Br)c1 | x | x | x | n | x | x
COc1ccc(CN=Nc2cc(C)nc(NS(=O)(=O)c3ccccc3Cl)n2)cc1 | n | n | n | n | n | n
CS(=O)(=O)N1CCC(C(=O)O)CC1 | n | n | n | n | n | n
CN1CCN/C1=C(/C(Cl)=C(Cl)Cl)[N+](=O)[O-] | n | n | n | n | n | n
CC(=O)NCCC(=O)Nc1nc(-c2c[nH]c3ccccc23)cs1 | n | x | n | u | n | n
Oc1c(Br)cc(C=Nc2ccc3nc(-c4ccccc4)[nH]c3c2)c(O)c1Br | 2.8µM | x | u | 11µM | n | u
NC(=O)c1c(NC(=O)C2CCCO2)sc2c1CCC2 (stereo unspecified) | n | n | n | n | n | n
CS(=O)(=O)Cc1ccc(C(=O)NC2CCCc3ccccc32)cc1 (stereo unspecified) | n | x | n | n | n | n
CCc1nn(CC(=O)NCCCN(C)C2CCCCC2)c(=O)c2cc3occc3n12 | n | x | n | n | n | n
CCN(CC)C(=O)COc1ccc(/C(C)=N/NC(=O)c2ccccc2Br)cc1 | n | n | n | n | n | n
CC(Sc1nnc(NC2CCCCC2)s1)C(=O)Nc1ccc2c(c1)C(=O)c1ccccc1C2=O (stereo unspecified) | u | 10µM | u | u | n | u
CC(=O)c1cc(C#N)c(SCc2ccc([N+](=O)[O-])cc2)nc1C | n | n | n | n | n | n
COc1ccc2oc(=O)c(-c3csc(Nc4ccc(O)cc4)n3)cc2c1 | n | u | n | 3µM | n | 9.2µM
O=C(CSCC(=O)OCC(=O)c1ccc(Br)cc1)Nc1ccc(Br)cc1 | n | n | n | 17µM | n | n
Cc1cc(C(=O)COC(=O)CC2Sc3ccccc3NC2=O)c(C)n1-c1ccccc1 (stereo unspecified) | n | n | n | 6µM | n | n
O=C(Nc1nnc(-c2cc(Cl)ccc2Cl)o1)C1=COCCO1 | n | x | n | n | n | n
COC(=O)C1CCN(c2csc3ccc(Cl)cc3c2=O)CC1 | x | x | x | 7.6µM | x | x
SMILES | Rab9 promoter act | SMN2 splice enh | NPC1 promoter act | FLuc counter | ELG1 genotox | ELG1 repair inh
CC(=O)c1c(C)[nH]c(C(=O)OCc2ccc(F)cc2Cl)c1C | n | n | n | n | n | 9.2µM
COC(=O)c1sccc1NC(=O)Nc1cccc([N+](=O)[O-])c1 | n | x | n | 6.7µM | n | n
O=C1CC(c2ccc(F)cc2)CC(O)=C1C=NCCN1CCN(C(=O)Nc2ccccc2)CC1 (stereo unspecified) | n | n | n | n | n | n
O=C(Nc1cccc(F)c1)NC1CCCCC1 | u | 18µM | u | 24µM | u | u
CCOc1ccc(-c2cn(-c3ccc(C)cc3)c(SCC(=O)Nc3ccc(C)cc3)n2)cc1 | x | x | x | n | x | x
COc1cc(NC(=O)CSc2nc(-c3ccc(C(C)C)cc3)no2)cc(OC)c1 | x | x | x | 2.7µM | x | x
CS(=O)(=O)c1ccc(C(=O)OCC(=O)Nc2cccnc2Cl)cc1[N+](=O)[O-] | x | x | x | x | n | u
O=S(=O)(Nc1ccc2c(c1)OCCO2)c1cccc2cccnc12 | n | n | n | n | n | n
CCc1ccc(NCc2cc3ccc(OC)cc3n(CC(=O)Nc3cccc(Cl)c3C)c2=O)cc1 | x | x | x | n | x | x
CCn1c(SCC(=O)c2ccccc2)nnc1-c1cnccn1 | u | u | u | 21.3µM | 16.4µM | u
O=C(c1cc2c(s1)-c1ccccc1OC2)N1CCc2ccccc2C1 | n | 20µM | n | u | n | u
CC(C)c1ccc(Nc2nnc(SCC(=O)Nc3ncc(S(=O)(=O)c4ccc([N+](=O)[O-])cc4)s3)s2)cc1 | 1.4µM | 22µM | 2.8µM | 0.85µM | u | u
O=C(CCC1N=C2c3ccccc3N=C(SCc3ccc(F)cc3)N2C1=O)NCc1ccco1 (stereo unspecified) | n | x | n | n | n | u
COc1ccc(/C=C/C(=O)Oc2cccc(/C=N/NC(=O)c3cccc(F)c3)c2)cc1 | 2.82µM | 11.2µM | 3.55µM | 2.39µM | u | u
c1ccc(-c2nc3ccccc3s2)nc1 | 1.4µM | 16µM | 1.4µM | 3.8µM | u | u
O=C(CCN1C(=O)C2CCCCC2C1=O)Nc1cc(F)ccc1F (stereo unspecified) | n | x | n | n | n | n
COc1ccc(C)cc1NC(=O)CN1CCN(C/C=C/c2ccccc2)CC1 | n | n | n | n | n | 20.6µM
Cc1c(Cl)cccc1NC(=O)CNC(=O)c1ccc2c(c1)OCCO2 | x | x | x | x | n | u
CC1(CC(=O)Nc2ccccc2)NC(=S)N(c2ccccc2)N1 (stereo unspecified) | n | n | n | u | n | u
COc1ccc(-c2coc3cc(OC)cc(OC)c3c2=O)cc1 | u | n | u | 15µM | u | u
CCOC(=O)C1CCCN(C2=NC(=O)/C(=C/c3ccc(OC)cc3OC)S2)C1 (stereo unspecified) | n | x | n | u | n | u
Cc1ccc(-c2nnc(CCC(=O)NCC3C4CC5CC(C4)CC3C5)o2)s1 (stereo unspecified) | 2.51µM | x | u | 19µM | u | u
Cn1c(/C=C/c2ccccc2[N+](=O)[O-])nc2ccccc2c1=O | u | x | u | u | n | n
O=C(CNC(=O)c1cccs1)c1ccc(F)cc1 | 0.562µM | 6.31µM | 0.501µM | 4.78µM | u | u
O=C(NC1CCCCCC1)c1cccc(N2CCCC2=O)c1 | 2.24µM | 7.08µM | 3.55µM | 15.1µM | u | u
SMILES | Rab9 promoter act | SMN2 splice enh | NPC1 promoter act | FLuc counter | ELG1 genotox | ELG1 repair inh
COc1ccc(-n2c(C)cc(/C=C3/SC(=S)N(C)C3=O)c2C)cc1 | u | n | u | 3.4µM | 10µM | u
O=C(CN1C(=O)c2ccccc2C1=O)N1CCOCC1 | n | n | n | n | n | n
CC(=O)COc1ccc2cc(-c3ccccc3)c(=O)oc2c1 | 1µM | x | 1.1µM | u | u | u
CCOC(=O)N1CCN(C(=O)CSc2nnc(CNC(=O)c3ccccc3F)o2)CC1 | n | n | n | n | n | n
O=C(Nc1cc(Cl)ccc1O)c1cc(-c2ccc3c(c2)OCO3)on1 | x | u | x | n | x | x
CCOc1cc2c(cc1OCC)C(c1ccc(OC)c(OC)c1)N(c1ccc(C(=O)O)cc1)C(=O)C2 (stereo unspecified) | n | n | n | n | n | n
